According to PubChem BioAssay (EPA / NIEHS):
Results filed as inconclusive are left out. Activity calls are given as the source filed them. The calls were made as follows: active = hit-call score of the fitted dose curve at least 0.9, where 1 is the maximum; inconclusive = response in the unintended direction; inactive = score below 0.9.

Experiment: ACEA_ER_AUC_viability: ACEA Biosciences xCELLigence Real-Time Cell Analysis on Estrogen Receptor Agonism for Viability (AID 2283782);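 also: continuous compound exposure with impedance area under curve over 80 h; hit means loss of impedance signal meaning reduced cell growth or viability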
Experimental: ACEA_ER is a cell-based, single-readout assay that uses T47D, a human breast cell line, with measurements taken at 80 hours after chemical dosing in a 96-well plate, although TO2 (mc0.srcf) used a 384-well plate. Differences in plate size can be ignored given data normalization.ACEA_ER_AUC_viability is one of two assay component(s) measured or calculated from the ACEA_ER assay. It is designed to make measurements of real-time cell-growth kinetics, a form of growth reporter, as detected with electrical impedance signals by Real-Time Cell Electrode Sensor (RT-CES) technology.Data from the assay component ACEA_ER_AUC_viability was analyzed in the positive analysis fitting direction relative to DMSO as the negative control and baseline of activity. Using a type of growth reporter, loss-of-signal activity can be used to understand changes in the viability. Furthermore, this assay endpoint can be referred to as a secondary readout, because this assay has produced multiple assay endpoints where this one serves a viability function. To generalize the intended target to other relatable targets, this assay endpoint is annotated to the cell cycle intended target family, where the subfamily is cytotoxicity.
The xCELLigence system Multi-E-Plate stations were used to measure the time-dependent response to chemicals. Each compound was tested in an eight-point, 1:4 serial dilution series starting at a maximum final concentration of 100 uM. A maximum starting concentration of 0.5% DMSO was present in the 100 uM chemical samples and was diluted along with the test article dilution series. The screen was performed in biological duplicate using two separate, 96-well, E-Plates 96 for each dilution series (n = 2). Positive controls (MG132 and E2) and a negative control (assay media) were tested in quadruplicate on each testing plate. Then, 0.5% and 0.125% DMSO were tested in duplicates in each plate to serve as solvent controls for the 2 highest concentrations of testing compounds: 100 uM and 25 uM. Reference compounds were tested with 8 concentrations with 1:5 serial dilutions. All screening was carried out by ACEA Biosciences, Inc. (San Diego, CA). T-47D cells purchased from ATCC were maintained in RPMI1640 media supplemented with 10% characterized fetal bovine serum (FBS). Before screening, T-47D cells were preconditioned in assay medium: phenol red-free RPMI1640 supplemented with 10% charcoal-stripped FBS. Cells were then detached and seeded in E-Plates 96 in assay medium. After overnight monitoring of growth once every hour, compounds were added to […] cells and remained in the medium until the end of the experiment. Cellular responses were then recorded once every 5 min for the first 5 h, and once every hour for an additional 100 h.
In the case of `CC/C=C\CCCCCO`, the outcome was “inactive”. With `O=C(Oc1ccccc1)c1ccccc1` the outcome was “inactive”. In the case of `C=C(C)C(=O)OCCNC(C)(C)C`, the outcome was “inactive”. In the case of `CCO[Si](CCCN)(OCC)OCC`, the outcome was “inactive”. In the case of `Cc1cc(O)cc(C)c1Cl`, the AC50 was 81.1 µM (active). In the case of `O=S(=O)(O)c1cccc2ccccc12`, the outcome was “inactive”. With `CCC(=O)OCc1ccc(OC)cc1` the AC50 was 39.9 µM (active). For `CCCC/C=C/CCCCO`, the AC50 was 50 µM (active). With `C=C1CC[C@H]2C[C@@H]1C2(C)C` the outcome was “inactive”. In the case of `CCCCC(CC)COC(=O)CS` (stereo not given), the outcome was “inactive”. In the case of `Nc1ccc(S(=O)(=O)Nc2cnc3ccccc3n2)cc1`, the outcome was “inactive”. With `CCCCCCCCCC/C=C/C1CC(=O)OC1=O` (stereo not given) the AC50 was 64.1 µM (active). For `CO[Si](CCCNCCN)(OC)OC`, the outcome was “inactive”. For `Cc1ccccc1S(N)(=O)=O`, the outcome was “inactive”. With `N#CCN(CC#N)CCN(CC#N)CC#N` the outcome was “inactive”. In the case of `CC(C)CC(=O)CC(C)CC(C)C` (stereo not given), the outcome was “inactive”. In the case of `CCCCCCCC#N`, the outcome was “inactive”. For `CC(C)=CCOC(=O)c1ccccc1`, the AC50 was 50 µM (active). In the case of `CC1=C(CC=O)C(C)(C)CCC1`, the AC50 was 64.2 µM (active). In the case of `O=C(O)c1cc(Cl)cc(Cl)c1O`, the outcome was “inactive”. With `COC(=O)[C@]1(C)CCC[C@@]2(C)[C@H]1CC=C1C=C(C(C)C)CC[C@@H]12` the AC50 was 73.3 µM (active). In the case of `c1ccc(CNc2ncnc3nc[nH]c23)cc1`, the outcome was “inactive”. In the case of `COc1cccc(OC)c1C(=O)O`, the outcome was “inactive”. With `CC[N+](CC)(CC(=O)Nc1c(C)cccc1C)Cc1ccccc1` the outcome was “inactive”. In the case of `CCO[Si](OCC)(OCC)c1ccccc1`, the outcome was “inactive”. For `O=C(OCc1ccccc1)c1ccccc1`, the AC50 was 76.8 µM (active). With `COc1c2occc2cc2ccc(=O)oc12` the outcome was “inactive”. In the case of `O=C1CCCCCCCCCCCCCC1`, the outcome was “inactive”. In the case of `CCCOCCC`, the outcome was “inactive”. With `Cc1cc(C)c(S(=O)(=O)O)cc1N=Nc1cc(S(=O)(=O)O)c2ccccc2c1O` the outcome was “inactive”. In the case of `CN(C)c1ccc(C(c2ccccc2)c2ccc(N(C)C)cc2)cc1`, the AC50 was 75.8 µM (active). For `O=[N+]([O-])c1ccc2nc[nH]c2c1`, the outcome was “inactive”. For `CC/C=C\CC1=C(C)CCC1=O`, the AC50 was 92.5 µM (active). In the case of `F[B-](F)(F)F`, the outcome was “inactive”. For `O=C(O)/C=C/C(=O)O`, the outcome was “inactive”. With `CC1=CCCC(C)(C)C12CCC(C)O2` (stereo not given) the AC50 was 60.7 µM (active). For `CCCCCCC1CCC(=O)O1` (stereo not given), the outcome was “inactive”. For `O=C(O)Cc1c[nH]c2ccccc12`, the outcome was “inactive”. In the case of `CC/C=C\CC/C=C/C(OCC)OCC`, the AC50 was 82.5 µM (active). For `CCOC(=O)c1ccccc1`, the AC50 was 50 µM (active).
